Screening data deposited in PubChem BioAssay by The Scripps Research Institute Molecular Screening Center.
ssDAF12 agonist: S. stercoralis DAF-12 activation, primary screen | activation, % at 6.8 µM | HEK293 ssDAF-12/GRIP1 lit1-tk-luc reporter, luminescence; % of 3 µM dafachronic acid response | 370,000 compounds, 1% hits;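 active = activation above the mean over all tested compounds plus 3 SD, cut at about 0.9% in these data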
AHR act: human AHR activation. P35869. activation, % at 5 µM. 320,000 compounds, 2.5% hits. AID 2796. AHR-responsive luciferase reporter cells, luminescence; in the data active = activation above about 47%
hcDAF12 agonist: H. contortus DAF-12 activation, primary screen; HEK293 hcDAF-12 lit1-tk-luc reporter, luminescence; 0% DMSO, 100% Δ7-dafachronic acid; activation, % at 6.8 µM; 370,000 compounds, 1.4% hits; AID 652067;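 active = activation above the mean of all tested compounds plus 3 SD, cut at about 5.5% in these data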
DAX1 inh-1: NR0B1 (DAX1) inhibition | HEK293 Gal4-DAX1 luciferase reporter, luminescence | inhibition, % at 6.75 µM | 340,000 compounds, 0.99% hits;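 active = inhibition above the mean over all tested compounds plus 3 SD, cut at about 4.2% in these data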;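 note: inhibition shows as a rise in luminescence from relieved DAX1 repression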
Target sequence (P51843 207-470 limits assumed): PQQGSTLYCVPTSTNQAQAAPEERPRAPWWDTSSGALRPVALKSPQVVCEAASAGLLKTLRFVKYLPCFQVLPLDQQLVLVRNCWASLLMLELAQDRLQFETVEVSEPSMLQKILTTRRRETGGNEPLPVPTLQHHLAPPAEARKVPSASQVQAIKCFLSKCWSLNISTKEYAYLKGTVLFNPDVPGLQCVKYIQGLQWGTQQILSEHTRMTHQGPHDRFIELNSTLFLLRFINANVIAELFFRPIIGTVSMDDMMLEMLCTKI
DAX1 inh-2: blocks DAX1 repression of SF-1 activated StAR promoter | inhibition, % at 6.8 µM | HEK293T StAR-luciferase reporter, SF-1/DAX-1 repression relief | 370,000 compounds, 1.1% hits;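 active = inhibition above the mean over all tested compounds plus 3 SD, cut at about 3.6% in these data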;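 note: higher inhibition means more luminescence from relief of DAX-1 repression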
hgDAF12 agonist: hgDAF-12 agonism, primary luciferase screen; HEK293 GAL4-hgDAF12 UAS-luciferase reporter, agonist luminescence; normalized to butyrate control; activation, % at 6.8 µM; 370,000 compounds, 1.8% hits;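 active = activation above a cutoff set at the mean of all screened compounds plus 3 SD, cut at about 10% in these data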
Of the large screens only hits and unclear results are named; the others gave an inactive call. The list is not random: actives were taken first. Their share in the collection is about 5.7%.

Cc1cc(NS(=O)(=O)c2ccc(NC(=O)c3oc4ccccc4c3C)cc2)no1	ssDAF12 agonist 0.9
c1ccc(Nc2c(-c3ccco3)nc3ccccn23)cc1	hcDAF12 agonist 6.0
O=S(=O)(NCCSc1ccccc1)c1cccs1	none
CCOc1ncccc1C(=O)N=c1sccn1C	AHR act 60
COc1ccc(-c2nc3ncccc3o2)cc1NC(=O)c1ccco1	AHR act 76
CCc1nc2oc3ccccc3c(=O)c2c(=O)n1CCOC	none
Cc1cc(N/C=C(\C#N)S(=O)(=O)c2ccccc2Cl)nc(C)n1	none
CCCCc1nnc(NC(=O)CSCc2cc(=O)n3cc(C)sc3n2)s1	none
c1cncc(-c2nc3ccccc3[nH]2)c1	none
CCN(CC)CCN1C(=O)C(O)=C(C(C)=O)C1c1ccccc1[N+](=O)[O-] (stereo not drawn)	ssDAF12 agonist 1.4, hcDAF12 agonist 6.3
COc1nc(-c2ccccc2)cc(-c2ccccc2)n1	AHR act 63
Cc1cccc(NC(=O)CN2CCN(C(=O)c3ccc(-c4nc5ccccc5s4)o3)CC2)c1C	DAX1 inh-2 4.0 (no result: AHR act)
COc1cc(OC)cc(C(=O)NCC2CCCN(C(=O)c3csc(C(C)C)n3)C2)c1 (stereo not drawn)	none (no result: AHR act)
O=C(NNS(=O)(=O)c1ccc(Br)cc1)c1csnn1	DAX1 inh-1 5.1 (no result: AHR act)
CCN(CC)CCOC(=O)c1ccc(NC(=O)CNC(=O)C2CCCCC2)cc1	none
CCN(Cc1ccncc1)C(=O)c1cc(COc2ccc(OC)cc2Cl)on1	none
C[C@@H]1COc2cccc(N3CCN(Cc4ccccc4F)CC3)c2S(=O)(=O)N1	none (no result: AHR act, DAX1 inh-1)
CC1CCCCC1NC(=O)COC(=O)C12CC3CC(CC(Cl)(C3)C1)C2 (stereo not drawn)	DAX1 inh-1 6.0
O=c1cc(CN(Cc2ccccc2)Cc2ccccc2)c2c(ccc3ccccc32)o1	ssDAF12 agonist 1.8 (no result: AHR act, DAX1 inh-1)
c1ccc(-c2nc(NCc3cccnc3)c3ccccc3n2)cc1	none (no result: ssDAF12 agonist, hcDAF12 agonist, DAX1 inh-2, hgDAF12 agonist)
Cn1cccc1C(=O)NC(=O)CSc1nc2ccccc2s1	ssDAF12 agonist 1.0
CC(C)C1C(=O)N(Cc2cn(CC3CCCCC3)nn2)CCS(=O)(=O)N1Cc1ccc(-c2ccc(Cl)nc2)cc1 (stereo not drawn)	DAX1 inh-2 4.4 (no result: AHR act)
Cc1cc(C)nc(NC(=O)Nc2ccc3c(c2)OCO3)c1	hgDAF12 agonist 11
CN1C(=O)/C(=C/c2ccccc2OCc2ccc(C(=O)O)cc2)NC1=S	none
CS(=O)(=O)N1Cc2ccccc2CC1C(=O)OCC(=O)NCCc1ccc(S(N)(=O)=O)cc1 (stereo not drawn)	none
CC1CCN(Cc2nnnn2CCCC(=O)NCCc2cnn(C)c2)CC1	none
CCCCN1CC(COc2ccc(OC)cc2)OCCS1(=O)=O (stereo not drawn)	none (no result: AHR act, DAX1 inh-1)
Cc1ccc(-n2c(Cn3ncc4ccccc4c3=O)n[nH]c2=S)cc1	ssDAF12 agonist 1.3
CCN(CC)C(=O)c1cccc(-c2csc(C(O)c3cccc(Cl)c3)n2)c1 (stereo not drawn)	none (no result: AHR act, DAX1 inh-1)
COc1cc2[nH]c(Cl)c([N+](=O)[O-])c2cc1OC	none
CCOC(=O)C1CCN(C(=O)c2cc3c(=O)n4ccccc4nc3s2)CC1	hcDAF12 agonist 6.4
CC(=O)Nc1ccc(NC(=O)c2c(C)nc3ccccn23)cc1	none
CCOCCCNC(=O)Cn1cc2c(n1)CCCC2	DAX1 inh-1 5.4
COc1ccc(-c2c(C(F)(F)F)nn(C)c2NC(=O)CSCC(=O)O)cc1	none (no result: DAX1 inh-1)
CCCNc1ncnc2nc[nH]c12	none
Cc1ccc(-c2nc3cccnc3s2)cc1NC(=O)C1c2ccccc2Oc2ccccc21	none (no result: AHR act)
COc1ccc(C(=O)c2c(C)c3cc(C)ccc3n2CC(O)CN2CCOCC2)cc1 (stereo not drawn)	none
